# Screens from PubChem BioAssay.
# Cycloheximide cs: affects cycloheximide protein synthesis inhibition readout, counter-screen; cell reporter, cycloheximide protein synthesis inhibition counterscreen; max response, %; hit rate 12% among 300,000; AID 2314; in the data active = max response mostly above about 13%, no sharp cut-off; inactive = mostly below about 14%; also: read at 38.3 µM for the half of the compounds with a filed dose; 0% is about no effect
# Shiga inhibitor: Shiga toxin inhibition | Vero cells, Shiga toxin protein synthesis inhibition reporter | inhibition, % at 38.7 µM | hit rate 9.2% among 290,000; in the data active = inhibition mostly above about 28%, no sharp cut-off; inactive = mostly below about 43%; also: 0% is about no effect
# HCMV antiviral: human cytomegalovirus inhibition; HFF cells, HCMV-luciferase reporter, 72 h; hits give low values; activity change, negative = inhibition, % at 57.5 µM; hit rate 4.5% among 410,000; in the data active = activity change below about -60%; inconclusive = no clear call, values can overlap the other calls; inactive = above about -39%; also: % is scaled to controls: 0 for no effect and ±100 for the full control effect
#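 After 16 h attachment at 37C, HFF cells received test compound and HCMV-luciferase (1 PFU/cell); reporter luminescence read 72 h later, data normalized against buffer-only and known inhibitor Salinomycin.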
# Pf growth 48h: inhibits P. falciparum growth in the first generation, 48 h; hit rate 5.9% among 310,000; Potency, µM (highest dose often 28.7 µM), for inactives: at the top dose activity change, negative = inhibition, most hits filed as inhibitors; P. falciparum luciferase growth in erythrocytes, 48 h; also: potency is read from the fitted curve at half-maximal effect; % is scaled to controls: 0 for no effect and ±100 for the full control effect
#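 In quantitative HTS format, infected erythrocytes bearing luciferase-reporter parasites were treated for a single generation at 37 C. Luminescence after adding detection reagent served as the growth measure.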
# Pf growth 96h: inhibits malaria parasite growth, 96 h; P. falciparum luciferase reporter growth, 96 h; Potency, µM (doses to about 28.7 µM), for inactives: top-dose activity change, negative = inhibition, actives largely listed as inhibitors; hit rate 6.9% among 320,000; also: potency is read from the fitted curve at half-maximal effect; % is scaled to controls: 0 for no effect and ±100 for the full control effect
#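 Parasite growth measured via integrated firefly luciferase reporter in P. falciparum. Infected erythrocytes at 2% hematocrit, 0.05% parasitemia final were treated 96 hours at 37 C under 5% CO2, and luminescence was read.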
# An asterisk follows results filed as active; i = inactive; ? = inconclusive; / = no result shown; + = active, no number. Most compounds without a hit are left out; they make up all but 20% or so of the library. Unless noted, calls follow the shape of the dose curve; as a rule, active = well fitted inhibition curve with a large enough effect; inconclusive = small, poorly fitted or top-dose-only effect, or another doubt; inactive = no such curve, though single readings can be large or run the other way.
SMILES,Cycloheximide cs,Shiga inhibitor,HCMV antiviral,Pf growth 48h,Pf growth 96h
COc1ccc(CNc2nc(Cl)c(C#N)s2)cc1,41*,45*,2,/,0%
Cc1ccc(C2=Nc3ccccc3SC(c3cccc([N+](=O)[O-])c3)C2)cc1 (stereo unspecified),35*,70*,14,32%,?
CCn1c(/C=C2\C(=O)N(C(C)C)c3ccccc32)nc2ccccc2c1=O,-2,-9,0,3.7µM*,?
Cc1cc(C(=O)OCC(=O)Nc2ccccc2[N+](=O)[O-])c2ccccc2n1,-4,20,24,?,6%
Cc1nc2ccc(NC(=O)c3cnc(Cl)c(Cl)c3)cc2s1,18*,71*,-7,60%,48%
COc1ccc(O)c(/C=N/n2c(-c3ccco3)csc2=Nc2cccnc2)c1,-2,-21,40,-12%,-19%
CC1(C)CC2CC(C)(CN2Cc2c(O)ccc3ccccc23)C1 (stereo unspecified),22,35,?,-4%,0%
COC(=O)CNc1nc(C2CC2)nc2c1nnn2Cc1ccccc1Cl,-1,5,19,?,-19%
O=C(CSc1nc(=O)n(CCCN2CCOCC2)c2c1CCCC2)Nc1ccc(Cl)cc1,/,/,-34,13µM*,?
NC(=O)CC1(c2ccccc2)CCCCC1,/,/,-31,/,/
Cc1ccccc1-c1nnc(Cc2ccccc2)o1,41*,138*,46,124%,-20%
COc1ccc(-c2cc(C(=O)O)c(C)o2)cc1OC,-7,-20,-17,?,/
COc1ccc(C)cc1NC(=O)CCNS(=O)(=O)c1cccc2nonc12,3,-19,-6,0%,21%
O=c1c2ccccc2ncn1-c1ccc(Cl)cc1[N+](=O)[O-],-1,22,?,-5%,?
CCN(CC)S(=O)(=O)c1cc(C(=O)OCC(=O)Nc2cccc(Br)c2)ccc1F,-4,-8,-23,-8%,-16%
O=[N+]([O-])c1cc(S(=O)(=O)Oc2ccccc2)ccc1Cl,/,/,-89*,/,/
CC(NC(=O)CN(C)S(=O)(=O)c1ccc2c(c1)c(=O)n(C)c(=O)n2C)c1ccccc1 (stereo unspecified),-5,-6,-30,-10%,?
COc1ccc(C)cc1NC(=O)CSc1nnc(-c2ccco2)n1Cc1ccco1,13,17,-4,-19%,10µM*
CCOC(=O)CSc1nc2c(sc(=S)n2-c2ccccc2)c(=O)n1-c1ccc(OC)cc1OC,8,11,-25,10µM*,11%
O=C(CSc1nnc(-c2ccccc2)c(-c2ccccc2)n1)Nc1ccccc1Cl,/,/,-28,/,/
NS(=O)(=O)c1ccc(-c2ccc(C=C3C(=O)NC(=O)NC3=O)o2)cc1,1,-6,4,58%,64%
COCCNC(=O)c1ccc2c(c1)S(=O)(=O)c1ccccc1C2=O,/,/,1,/,/
CCN(CC)C(=O)COc1coc(CN2CCN(c3ccccc3)CC2)cc1=O,4,-5,-22,-5%,10µM*
O=C(Nc1ccc(S(=O)(=O)N2CCOCC2)cc1)C1CC1,1,-7,-15,32%,4.7µM*
CCOc1ccc(Nc2nc(N)c3ccccc3n2)cc1,0,11,-2,?,?
SMILES,Cycloheximide cs,Shiga inhibitor,HCMV antiviral,Pf growth 48h,Pf growth 96h
CCOc1ccc(CCNC(=O)c2c(C)oc3ncn(CC(C)C)c(=O)c23)cc1OCC,/,/,7,/,/
Cc1cc(C)cc(NC(=O)c2c(C)nc3ccccn23)c1,11,16,?,-29%,23%
COc1ccc(OC)c(CN2CCN(Cc3cccc4ccccc34)CC2)c1,0,-9,-20,?,-8%
CC(=O)Oc1ccc(C(=O)Nc2cc(C)on2)cc1,30*,88*,30,73%,105%
CC(O)C(NS(=O)(=O)c1ccc(Cl)cc1)C(=O)OCC(=O)N1CCN(c2ccccc2)CC1 (stereo unspecified),-4,-5,-30,21%,?
O=C(NNc1ccc(O)cc1)c1ccc(Br)cc1,9,40,24,28%,153%
COc1ccc(CC(=O)N(C)c2ccccc2)cc1S(=O)(=O)N1CCOCC1,/,/,4,/,/
O=S1(=O)N=C(N/N=C/c2cccs2)c2ccccc21,-1,-2,-17,?,13µM*
Cc1cc(C)c(C)c(S(=O)(=O)NC(C(=O)NCCc2ccco2)C(C)C)c1C (stereo unspecified),/,/,-5,?,?
Cc1cc(C(=O)N/N=C/C=C/c2ccccc2)n[nH]1,7,36,-10,7%,-7%
CNC(=O)c1sc(N2N=C3/C(=C/c4ccccc4)CCCC3C2c2ccccc2)nc1C (stereo unspecified),-4,-2,-39,?,3.3µM*
COC(=O)c1c(C)[nH]c(C(=O)/C=C/c2ccccc2)c1C,43*,89*,-4,149%,i
CCN(CC)S(=O)(=O)c1ccc(N/N=C/c2cc(OC)ccc2O)nc1,-1,-7,-103*,4.7µM*,8.3µM*
CCC(C(=O)NCC1CCCO1)N(Cc1ccccc1)C(=O)CNS(=O)(=O)c1ccccc1 (stereo unspecified),1,-19,-35,-2%,12%
O=C(Nc1nc2c(F)cccc2s1)c1ccco1,31*,28*,126,215%,28%
Cc1sc2nc(-c3ccccc3)[nH]c(=O)c2c1-c1ccccc1,-4,-5,/,17%,16%
COc1cccc2cc(NC(=O)C3CCCCC3)c(=O)oc12,16*,41,45,259%,16%
C=C(C)C(=O)Nc1nnc(-c2cccs2)s1,21*,81*,25,4%,28%
CC(=O)c1sc(NC(=O)c2cc(=O)c3ccccc3o2)nc1C,36*,60*,50,i,107%
CCC[C@H]1CC(=O)C=C(c2ccc(OC)cc2)ON1C(=O)OC(C)(C)C,/,/,-22,/,/
Cn1cc(Br)c(C(=O)NNC(=O)Cc2ccc(Cl)cc2)n1,-2,1,5,43%,18%
CCn1c(SCC(=O)N2CCOCC2)nc2c(c1=O)SC(C)C2 (stereo unspecified),-1,-4,?,-20%,2.1µM*
C#CCOCCOCCOCCNc1nc(N2CCN(C(=O)[C@H](CCCCN)n3cc([C@@H](N)C(C)CC)nn3)CC2)nc(N2CCN(C(=O)[C@H](Cc3cc4ccccc4[nH]3)n3cc([C@@H](N)CC(C)C)nn3)CC2)n1 (stereo partly specified),-4,-19,/,2%,35%
CCC(C)[C@H](NC(=O)C1CCN(C(=O)[C@H](Cc2ccccc2)NS(=O)(=O)c2ccc(C)cc2)CC1)C(=O)O (stereo partly specified),-2,-3,13,-20%,-11%
COC(=O)c1sc(NC(=O)c2cccc([N+](=O)[O-])c2)c(C(N)=O)c1C,-2,8,-18,23%,-8%
c1ccc2c(-n3cccn3)cccc2c1,36*,83*,-5,49%,-18%
Fc1ccc(-c2nnc(-c3ccc(Cl)cc3Cl)o2)cc1,22*,43*,174,172%,19%
CCOc1ccc(N(CC(=O)NC2CCCCC2C)S(=O)(=O)c2c(C)noc2C)cc1 (stereo unspecified),14*,16,-12,?,?
